PubChem BioAssay AID1159580 (chemical genetic matrix, 2015)
About 2,000 (36%) of roughly 5,500 compounds were called active. Not shown: some 18% with an inconclusive outcome. Rule as the data show it: active = normalized growth mostly below about 0.91 (no sharp cut-off); inconclusive = no clear call, values can overlap the other calls; inactive = mostly above about 0.92. This is one part of the list.

Experiment: chemical genetic growth profiling, strain panel (AID 1159580);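 also: tested at 20 µM; growth read once vehicle control cultures reached saturation at 30 °C; 1 = growth at the plate median or of vehicle wells; lower values mean less growth of the strain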
Conditions: growth OD

Measured: normalized growth

CC(=O)N[C@@H](Cc1c[nH]c2ccccc12)C(=O)O
inactive: S. cerevisiae deletion strains, locus YJR075W, strain HOC1, hits give low values 1 | S. cerevisiae deletion strains, locus YKL009W, strain mrt4, hits give low values 0.981 | S. cerevisiae deletion strains, locus YKL068W, hits give low values 1.01 | S. cerevisiae deletion strains, locus YKL085W, strain MDH1 (second series), hits give low values 1.01 | S. cerevisiae deletion strains, locus YKL085W, strain MDH1, hits give low values 1.01 | S. cerevisiae deletion strains, locus YKL160W, strain elf1, hits give low values 0.962 | S. cerevisiae deletion strains, locus YKL190W, strain CNB1, hits give low values 1 | S. cerevisiae deletion strains, locus YKR001C, strain vps1, hits give low values 1.02 | S. cerevisiae deletion strains, locus YKR026C, strain gcn3, hits give low values 0.987 | S. cerevisiae deletion strains, locus YKR091W, strain srl3, hits give low values 0.977 | S. cerevisiae deletion strains, locus YLL001W, strain dnm1, hits give low values 0.983 | S. cerevisiae deletion strains, locus YLL026W, hits give low values 0.99 | S. cerevisiae deletion strains, locus YLL041C, strain sdh2, hits give low values 1 | S. cerevisiae deletion strains, locus YLR027C, strain aat2, hits give low values 0.994 | S. cerevisiae deletion strains, locus YLR039C, strain RIC1, hits give low values 1.02 | S. cerevisiae deletion strains, locus YLR058C, strain SHM2, hits give low values 1.01 | S. cerevisiae deletion strains, locus YLR102C, strain apc9, hits give low values 1.02 | S. cerevisiae deletion strains, locus YLR113W, strain HOG1, hits give low values 1 | S. cerevisiae deletion strains, locus YLR221C, strain rsa3, hits give low values 1.01 | S. cerevisiae deletion strains, locus YLR258W, strain gsy2, hits give low values 0.967 | S. cerevisiae deletion strains, locus YLR262C, strain YPT6 (second series), hits give low values 1.02 | S. cerevisiae deletion strains, locus YLR262C, strain YPT6, hits give low values 1.02 | S. cerevisiae deletion strains, locus YLR268W, strain sec22, hits give low values 1.04 | S. cerevisiae deletion strains, locus YLR320W, strain mms22, hits give low values 1.02 | S. cerevisiae deletion strains, locus YLR330W, strain CHS5, hits give low values 1.01 | S. cerevisiae deletion strains, locus YLR342W, strain FKS1 (second series), hits give low values 1.04 | S. cerevisiae deletion strains, locus YLR342W, strain FKS1, hits give low values 0.981 | S. cerevisiae deletion strains, locus YLR357W, strain rsc2, hits give low values 0.983 | S. cerevisiae deletion strains, locus YLR370C, strain arc18, hits give low values 0.995 | S. cerevisiae deletion strains, locus YLR371W, strain rom2, hits give low values 1.03 | S. cerevisiae deletion strains, locus YLR384C, strain iki3, hits give low values 0.984 | S. cerevisiae deletion strains, locus YLR418C, strain cdc73, hits give low values 1.07 | S. cerevisiae deletion strains, locus YML016C, strain PPZ1, hits give low values 1.01 | S. cerevisiae deletion strains, locus YML032C, strain rad52, hits give low values 1.02 | S. cerevisiae deletion strains, locus YML120C, strain ndi1, hits give low values 0.989 | S. cerevisiae deletion strains, locus YML124C, strain tub3, hits give low values 1.02 | S. cerevisiae deletion strains, locus YMR058W, strain fet3, hits give low values 0.988 | S. cerevisiae deletion strains, locus YMR078C, strain ctf18, hits give low values 1.02 | S. cerevisiae deletion strains, locus YMR125W, strain sto1, hits give low values 0.973 | S. cerevisiae deletion strains, locus YMR129W, hits give low values 0.976 | S. cerevisiae deletion strains, locus YMR205C, strain PFK2, hits give low values 0.985 | S. cerevisiae deletion strains, locus YMR223W, strain ubp8, hits give low values 1.02 | S. cerevisiae deletion strains, locus YMR231W, strain pep5, hits give low values 0.978 | S. cerevisiae deletion strains, locus YMR263W, strain SAP30, hits give low values 0.998 | S. cerevisiae deletion strains, locus YMR307W, strain GAS1, hits give low values 0.959 | S. cerevisiae deletion strains, locus YNL067W, strain RPL9B, hits give low values 1.01 | S. cerevisiae deletion strains, locus YNL071W, strain lat1, hits give low values 0.99 | S. cerevisiae deletion strains, locus YNL128W, strain TEP1, hits give low values 1.01 | S. cerevisiae deletion strains, locus YNL153C, strain GIM3, hits give low values 1.01 | S. cerevisiae deletion strains, locus YNL183C, strain NPR1, hits give low values 0.886 | S. cerevisiae deletion strains, locus YNL209W, strain ssb2, hits give low values 0.989 | S. cerevisiae deletion strains, locus YNL233W, strain BNI4, hits give low values 1.01 | S. cerevisiae deletion strains, locus YNL248C, strain rpa49, hits give low values 0.98 | S. cerevisiae deletion strains, locus YNL250W, strain rad50, hits give low values 1 | S. cerevisiae deletion strains, locus YNL271C, strain bni1, hits give low values 1.03 | S. cerevisiae deletion strains, locus YNL298W, strain CLA4, hits give low values 1.02 | S. cerevisiae deletion strains, locus YNL307C, strain MCK1, hits give low values 1.03 | S. cerevisiae deletion strains, locus YNL322C, strain KRE1 (second series), hits give low values 0.995 | S. cerevisiae deletion strains, locus YNL322C, strain KRE1, hits give low values 1 | S. cerevisiae deletion strains, locus YNR049C, strain mso1, hits give low values 0.959 | S. cerevisiae deletion strains, locus YNR052C, strain pop2, hits give low values 1.01 | S. cerevisiae deletion strains, locus YOL006C, strain TOP1, hits give low values 1.09 | S. cerevisiae deletion strains, locus YOL012C, strain htz1 0.924 | S. cerevisiae deletion strains, locus YOL147C, strain pex11, hits give low values 1.02 | S. cerevisiae deletion strains, locus YOR001W, strain rrp6, hits give low values 1.01 | S. cerevisiae deletion strains, locus YOR061W, strain CKA2, hits give low values 1.01 | S. cerevisiae deletion strains, locus YOR069W, strain VPS5, hits give low values 1 | S. cerevisiae deletion strains, locus YOR070C, strain gyp1, hits give low values 0.996 | S. cerevisiae deletion strains, locus YOR080W, strain dia2, hits give low values 0.986 | S. cerevisiae deletion strains, locus YOR083W, strain WHI5, hits give low values 0.97 | S. cerevisiae deletion strains, locus YOR106W, strain vam3, hits give low values 0.964 | S. cerevisiae deletion strains, locus YOR136W, strain idh2, hits give low values 1.01 | S. cerevisiae deletion strains, locus YOR144C, strain elg1, hits give low values 1.02 | S. cerevisiae deletion strains, locus YOR184W, strain ser1, hits give low values 1.02 | S. cerevisiae deletion strains, locus YOR231W, strain MKK1, hits give low values 0.994 | S. cerevisiae deletion strains, locus YOR265W, strain rbl2, hits give low values 1.01 | S. cerevisiae deletion strains, locus YOR270C, strain vph1, hits give low values 1.01 | S. cerevisiae deletion strains, locus YOR290C, strain snf2, hits give low values 0.974 | S. cerevisiae deletion strains, locus YOR316C, strain cot1, hits give low values 1.02 | S. cerevisiae deletion strains, locus YPL051W, strain arl3, hits give low values 0.989 | S. cerevisiae deletion strains, locus YPL055C, strain LGE1, hits give low values 1.01 | S. cerevisiae deletion strains, locus YPL078C, strain atp4, hits give low values 0.978 | S. cerevisiae deletion strains, locus YPL106C, strain sse1, hits give low values 0.949 | S. cerevisiae deletion strains, locus YPL240C, strain hsp82, hits give low values 1 | S. cerevisiae deletion strains, locus YPL241C, strain CIN2, hits give low values 1 | S. cerevisiae deletion strains, locus YPL256C, strain CLN2, hits give low values 0.99 | S. cerevisiae deletion strains, locus YPR119W, strain clb2, hits give low values 1.02 | S. cerevisiae deletion strains, locus YPR141C, strain kar3, hits give low values 1.02 | S. cerevisiae deletion strains, locus YPR163C, strain tif3, hits give low values 1.04 | S. cerevisiae deletion strains, locus YPR167C, strain met16, hits give low values 1.01 | S. cerevisiae deletion strains, strain wtn01, hits give low values 1.01 | S. cerevisiae strains, strain wild type, hits give low values 1
